{
  "source": "paper PMC5540273",
  "about": "(PLoS ONE, 2017);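 further: KINOMEscan kinase panel screen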",
  "data": [
    {"tested_on": "MLK2", "conditions": "concentration: 1 μM, replicates: in singlicate; n = 1", "units": {"%Inh": "%"}, "values": [
      {"smiles": "N#CC1(c2cccc(C(=O)Nc3cccc(Oc4ccc5nc(NC(=O)C6CC6)sc5n4)c3)c2)CC1", "%Inh": 22},
      {"smiles": "O=C(Nc1n[nH]c2nc(-c3ccccc3)ccc12)C1CC1", "note": "[SB-708999]", "%Inh": 11},
      {"smiles": "CC(C)c1nc(-c2cccc(NS(=O)(=O)c3c(F)cccc3F)c2)c(-c2ccnc(Nc3ccc(N4CCOCC4)nc3)n2)s1.Cl", "note": "[GSK1723980]", "%Inh": 34},
      {"smiles": "Cl.Cl.NCC(NC(=O)c1cc(-c2cccnc2)c(-c2ccnc3[nH]ccc23)s1)c1ccccc1", "note": "(stereo not drawn) [GSK1323434]", "%Inh": 0},
      {"smiles": "COC(=O)Nc1nc2cc(Oc3ccc(NC(=O)Nc4cccc(SC)c4)cc3)ccc2[nH]1.Cl", "note": "[GW697999]", "%Inh": 0},
      {"smiles": "O=C(Nc1n[nH]c2nc(-c3ccccc3O)ccc12)C1CC1", "note": "[SB-711880]", "%Inh": 0},
      {"smiles": "O=C(Nc1n[nH]c2cc(-c3cccs3)ccc12)C1CC1", "note": "[SB-731284]", "%Inh": 27},
      {"smiles": "O=C(Nc1c(F)cccc1F)c1cc(C(=O)c2ccccc2F)c[nH]1", "note": "[GSK1326180]", "%Inh": 21},
      {"smiles": "Cc1ccc(Nc2ccnc(Nc3ccc(C)c(F)c3)n2)cc1O.Cl", "note": "[GW582868]", "%Inh": 0},
      {"smiles": "COc1cccc(-c2nc(-c3ccccc3)[nH]c2-c2ccncc2)c1", "note": "[SB-610250]", "%Inh": 0},
      {"smiles": "CCn1cnc2c(NCc3ccccc3)ncnc21", "note": "[SKF-96418]", "%Inh": 27},
      {"smiles": "Cl.Cl.NC(CNC(=O)c1cc(Br)c(-c2ccnc3[nH]ccc23)s1)c1ccccc1", "note": "(stereo not drawn) [GSK1322949]", "%Inh": 0},
      {"smiles": "CN(c1ccc(F)c(NC(=O)c2cccc(OC(C)(C)C#N)c2Cl)c1)c1ccc2nc(NC(=O)C3CC3)sc2n1", "%Inh": 4},
      {"smiles": "Fc1cc(Cl)ccc1Nc1ccnc2cc(-c3ccc(CN4CCOCC4)o3)ccc12", "note": "[GW560109]", "%Inh": 0},
      {"smiles": "COc1cc(Nc2ccnc3cc(-c4ccncc4)ccc23)cc(OC)c1OC.Cl", "note": "[GW494610]", "%Inh": 27},
      {"smiles": "Cc1ccc(O)cc1Nc1ccnc2cc(-c3ccc(CN4CCCCC4)o3)ccc12", "note": "[GW557777]", "%Inh": 0},
      {"smiles": "Nc1ncc(-c2ccc3nccc(-c4ccncc4)c3c2)cc1S(=O)(=O)N1CCCCC1", "note": "[GSK1693850]", "%Inh": 0},
      {"smiles": "COc1ccc(C)c(Nc2ccnc(Nc3ccc(-c4cnc[nH]4)cc3)n2)c1.Cl", "note": "[GW784041]", "%Inh": 12},
      {"smiles": "Fc1cc(Cl)ccc1Nc1ccnc2cc(-c3ccc(CN4CCSCC4)o3)ccc12", "note": "[GW560106]", "%Inh": 0},
      {"smiles": "Cc1ccc(NC(=O)c2ccnc(N3CCCCC3)c2)cc1-c1ccc(C(=O)NCC2CC2)cc1", "note": "[GW775610]", "%Inh": 0},
      {"smiles": "CCOc1nccc(-c2c(-c3ccc(F)cc3)ncn2C2CCNCC2)n1", "note": "[SB-249175]", "%Inh": 14},
      {"smiles": "O=C(O)C(F)(F)F.O=c1[nH]ccc2nc(N[C@@H]3CCNC3)nc(Nc3ccc4c(c3)S(=O)(=O)CC4)c12", "note": "[GSK2181306]", "%Inh": 9},
      {"smiles": "c1ccc(Oc2ccc(Nc3ccnc4cc(-c5ccc(CN6CCCCC6)o5)ccc34)cc2)nc1", "note": "[GW567143]", "%Inh": 14},
      {"smiles": "Cc1ccc(C)c(NC(=O)Nc2ccc(C)c(-c3ccc(C(=O)Nc4ccncc4)cc3)c2)c1", "note": "[GSK1398473]", "%Inh": 0},
      {"smiles": "Cn1cc(-c2cnc(N)c3c(-c4ccc5c(c4)CCN5C(=O)Cc4ccccc4)csc23)cn1", "note": "[GSK2593074]", "%Inh": 25},
      {"smiles": "O=C(O)C(F)(F)F.O=c1[nH]ccc2nc(N[C@@H]3CCNC3)nc(Nc3cc(Cl)cc(Cl)c3)c12", "note": "[GSK2188764]", "%Inh": 0},
      {"smiles": "Cl.O=C(Nc1ccc(Oc2ccc3[nH]c(NC(=O)c4ccco4)nc3c2)cc1)Nc1cc(C(F)(F)F)ccc1F", "note": "[GW683134]", "%Inh": 28},
      {"smiles": "Cc1cccc(Nc2nc(NCCN)ncc2C(N)=O)c1", "note": "[GSK1292139]", "%Inh": 0},
      {"smiles": "CC(C)NCC(Cc1ccccc1)NC(=O)c1cc(Br)c(-c2ccnc3[nH]ccc23)s1.Cl.Cl", "note": "(stereo not drawn) [GSK1383281]", "%Inh": 0},
      {"smiles": "Nc1cccc(-c2ccc3c(N)n[nH]c3c2)c1", "note": "[GSK2193613]", "%Inh": 100},
      {"smiles": "COc1cc(Nc2nccc(N3CCC(NS(=O)(=O)c4ccc(NC(C)=O)cc4)CC3)n2)cc(OC)c1OC", "note": "[GSK1379825]", "%Inh": 0},
      {"smiles": "Cc1nn2c(=O)cc(N3CCO[C@H](C)C3)nc2n1Cc1cccc(Cl)c1Cl", "note": "[GSK2373693]", "%Inh": 5},
      {"smiles": "CN1CCN(Cc2ccc(NC(=O)Nc3ccc(N(C)c4ccnc(Nc5ccc(CS(C)(=O)=O)cc5)n4)cc3)cc2)CC1.Cl", "note": "[GW827654]", "%Inh": 24}
    ]}
  ]
}
